PubChem BioAssay AID1159580 (chemical genetic matrix, 2015)
Several values for one entry are separate records, joined by “and”; a condition that tells them apart may be missing. Equal values may be shown once. The whole screen tested about 5,500 compounds, of which about 2,000 (36%) were called active. Another 18% or so got no clear call; they are omitted. Cut-off read from the data, not from the text of the source: active = normalized growth mostly below about 0.91 (no sharp cut-off); inconclusive = no clear call, values can overlap the other calls; inactive = mostly above about 0.92. This is one part of the list.

Experiment: chemical genetic growth profiling, strain panel (AID 1159580);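 note: tested at 20 µM; growth read once vehicle control cultures reached saturation at 30 °C; 1 = growth at the plate median or of vehicle wells; lower values mean less growth of the strain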
Conditions: S. cerevisiae deletion strains, growth OD

Measured: normalized growth

O=C(O[C@@H]1Cc2c(O)cc(O)cc2O[C@@H]1c1cc(O)c(=O)c2c(O)c(O)cc([C@H]3Oc4cc(O)cc(O)c4C[C@H]3OC(=O)c3cc(O)c(O)c(O)c3)c2c1)c1cc(O)c(O)c(O)c1
active: locus YAL013W, strain DEP1, stronger effect = lower value 0.633 | locus YAL021C, strain ccr4, stronger effect = lower value 0.0843 | locus YAL026C, strain drs2, stronger effect = lower value 0.432 | locus YAL030W, strain snc1, stronger effect = lower value 0.604 | locus YBL061C, strain skt5, stronger effect = lower value 0.513 | locus YBR009C, strain hhf1, stronger effect = lower value 0.434 | locus YBR023C, strain chs3, stronger effect = lower value 0.43 | locus YBR231C, strain swc5, stronger effect = lower value 0.418 | locus YBR279W, strain paf1, stronger effect = lower value 0.554 | locus YCL011C, strain gbp2, stronger effect = lower value 0.509 | locus YCL016C, strain dcc1, stronger effect = lower value 0.754 | locus YCL061C, strain MRC1, stronger effect = lower value 0.724 | locus YCL069W, strain vba3, stronger effect = lower value 0.776 | locus YCR088W, strain abp1, stronger effect = lower value 0.892 | locus YDL005C, strain med2, stronger effect = lower value 0.821 | locus YDL035C, strain GPR1, stronger effect = lower value 0.658 | locus YDL040C, strain nat1, stronger effect = lower value 0.868 | locus YDL074C, strain BRE1, stronger effect = lower value 0.58 | locus YDL101C, strain DUN1, stronger effect = lower value 0.706 | locus YDL134C, strain PPH21, stronger effect = lower value 0.741 | locus YDR069C, strain doa4, stronger effect = lower value 0.105 | locus YDR137W, strain rgp1, stronger effect = lower value 0.485 | locus YDR150W, strain NUM1, stronger effect = lower value 0.851 | locus YDR159W, strain sac3, stronger effect = lower value 0.735 | locus YDR162C, strain NBP2, stronger effect = lower value 0.344 | locus YDR195W, strain ref2 0.76 | locus YDR297W, strain sur2, stronger effect = lower value 0.45 | locus YDR334W, strain swr1, stronger effect = lower value 0.468 | locus YDR335W, strain msn5, stronger effect = lower value 0.604 | locus YDR502C, strain sam2, stronger effect = lower value 0.866 | locus YEL003W, strain gim4, stronger effect = lower value 0.527 | locus YEL037C, strain rad23, stronger effect = lower value 0.686 | locus YEL061C, strain CIN8, stronger effect = lower value 0.817 | locus YER015W, strain faa2, stronger effect = lower value 0.305 | locus YER016W, strain bim1, stronger effect = lower value 0.823 | locus YER111C, strain swi4, stronger effect = lower value 0.692 | locus YER155C, strain BEM2 (second series), stronger effect = lower value 0.836 | locus YER167W, strain BCK2, stronger effect = lower value 0.896 | locus YFR010W, strain ubp6, stronger effect = lower value 0.571 | locus YGL086W, strain mad1, stronger effect = lower value 0.893 | locus YGL167C, strain pmr1, stronger effect = lower value 0.551 | locus YGL173C, strain kem1, stronger effect = lower value 0.181 | locus YGL240W, strain doc1, stronger effect = lower value 0.693 | locus YGL248W, strain PDE1, stronger effect = lower value 0.681 | locus YGL253W, strain hxk2, stronger effect = lower value 0.555 | locus YGR078C, strain PAC10, stronger effect = lower value 0.787 | locus YGR135W, strain pre9, stronger effect = lower value 0.828 | locus YGR229C, strain SMI1, stronger effect = lower value 0.0949 | locus YHR013C, strain ard1, stronger effect = lower value 0.322 | locus YHR027C, strain rpn1, stronger effect = lower value 0.186 | locus YHR129C, strain ARP1, stronger effect = lower value 0.845 | locus YHR142W, strain chs7, stronger effect = lower value 0.493 | locus YIL066C, strain RNR3, stronger effect = lower value 0.509 | locus YIL073C, strain SPO22, stronger effect = lower value 0.196 | locus YJL092W, strain hpr5, stronger effect = lower value 0.856 | locus YJL095W, strain BCK1 (second series), stronger effect = lower value 0.269 | locus YJL129C, strain trk1, stronger effect = lower value 0.812 | locus YJL154C, strain vps35, stronger effect = lower value 0.842 | locus YJL164C, strain tpk1, stronger effect = lower value 0.419 | locus YJL166W, strain qcr8, stronger effect = lower value 0.371 | locus YJL187C, strain SWE1 (second series), stronger effect = lower value 0.512 | locus YJL187C, strain SWE1, stronger effect = lower value 0.457 | locus YJR043C, strain POL32, stronger effect = lower value 0.599
0.856 (active) and 1.02 (inactive): locus YHR030C, strain SLT2, stronger effect = lower value
inactive: locus YBR021W, strain FUR4, stronger effect = lower value 0.986 | locus YBR171W, strain sec66, stronger effect = lower value 0.918 | locus YBR229C, strain ROT2, stronger effect = lower value 0.981 | locus YCL029C, strain bik1, stronger effect = lower value 0.966 | locus YDL185W, strain tfp1, stronger effect = lower value 0.995 | locus YDL192W, strain arf1, stronger effect = lower value 0.955 | locus YDR001C, strain nth1, stronger effect = lower value 0.962 | locus YDR101C, strain arx1, stronger effect = lower value 1 | locus YDR318W, strain mcm21, stronger effect = lower value 0.981 | locus YDR388W, stronger effect = lower value 1.01 | locus YDR392W, strain spt3, stronger effect = lower value 0.81 | locus YEL061C, strain CIN8 (second series), stronger effect = lower value 0.915 | locus YER110C, stronger effect = lower value 1.04 | locus YER155C, strain BEM2, stronger effect = lower value 1 | locus YGL078C, strain dbp3, stronger effect = lower value 1.02 | locus YGL227W, strain vid30, stronger effect = lower value 0.989 | locus YGR252W, strain gcn5, stronger effect = lower value 0.896 | locus YHR079C, strain IRE1 (second series), stronger effect = lower value 1.01 | locus YHR079C, strain IRE1, stronger effect = lower value 1.04 | locus YHR094C, strain hxt1, stronger effect = lower value 1.04 | locus YHR200W, strain rpn10, stronger effect = lower value 0.969 | locus YIL125W, strain kgd1, stronger effect = lower value 1.04 | locus YIR030C, strain dcg1, stronger effect = lower value 1.03 | locus YJL115W, strain asf1, stronger effect = lower value 0.91 | locus YJL134W, strain LCB3, stronger effect = lower value 0.965 | locus YJL168C, strain set2, stronger effect = lower value 1.01 | locus YJR066W, strain TOR1, stronger effect = lower value 0.96
0.59 (active) and 1.02 (inactive): locus YJL095W, strain BCK1, stronger effect = lower value
